Source: PubChem BioAssay (National Center for Advancing Translational Sciences (NCATS))
Compounds with a hit are over-represented: about 18% of the library has one in this group of screens.
TDP1 cell CPT – DT40-hTDP1 cell growth loss with CPT | chicken DT40 Tdp1-/-;hTDP1 cells + 20 nM CPT, ATP luminescence, 48 h | Potency, µM (top dose mostly 46.2 µM), without a hit: at the top dose activity change, negative = growth inhibition, actives largely listed as inhibitors | actives 12% (n = 420,000); further: nearly all actives have a fitted effect of over 55% in size
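Chicken DT40 Tdp1-/- cells complemented with human TDP1, 400 cells/well, exposed to compounds plus 20 nM camptothecin for at least 48 h at 37 C; viability read as ATP content by CellTiter-Glo luminescence.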
TDP1 cell noCPT – qHTS for Inhibitors of human tyrosyl-DNA phosphodiesterase 1 (TDP1): qHTS in cells in absence of CPT; DT40 Tdp1-/- hTDP1 cells, no CPT, ATP luminescence, 48 h; Potency, µM (series often up to 46.2 µM), for inactives: top-dose activity change, negative = growth inhibition, usual class: inhibitors; actives 15% (n = 420,000); further: nearly all actives have a fitted effect of over 55% in size
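Seeded 400 DT40-hTDP1 cells/well (vehicle DMSO, no 20 nM CPT); pinned compounds; ≥48 hr at 37 °C; CellTiter-Glo luminescence as viability measure.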
GCN5L2 inh – blocks human GCN5L2 histone acetyltransferase | Q92830 | GCN5L2 HAT assay, ThioGlo1 CoA-SH fluorescence | Potency, µM (doses to about 58.9 µM), for the others: at the highest dose activity change, negative = inhibition, actives largely listed as inhibitors | actives 0.21% (n = 390,000)
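Titration-based screen in which CoA formation is detected via maleimide probe ThioGlo1 (50uM) turning fluorescent on thiol reaction; substrates H3(1-25) 75uM and acetyl-CoA 70uM, GCN5L2 20nM, 20 min incubation at room temperature.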
PLK1 PBD block – PLK1 (human) polo-box domain binding inhibition. Plk1 PBD binding of FITC phosphopeptide, fluorescence polarization. actives 2.8% (n = 360,000). Potency, µM, inactives show max response, negative = inhibition, actives largely listed as inhibitors. P53350. AID 720504; further: series mostly up to about 57 µM; nearly all actives have a fitted effect of over 65% in size
Target sequence (P53350 whole entry, looked up, the tested form may be a part): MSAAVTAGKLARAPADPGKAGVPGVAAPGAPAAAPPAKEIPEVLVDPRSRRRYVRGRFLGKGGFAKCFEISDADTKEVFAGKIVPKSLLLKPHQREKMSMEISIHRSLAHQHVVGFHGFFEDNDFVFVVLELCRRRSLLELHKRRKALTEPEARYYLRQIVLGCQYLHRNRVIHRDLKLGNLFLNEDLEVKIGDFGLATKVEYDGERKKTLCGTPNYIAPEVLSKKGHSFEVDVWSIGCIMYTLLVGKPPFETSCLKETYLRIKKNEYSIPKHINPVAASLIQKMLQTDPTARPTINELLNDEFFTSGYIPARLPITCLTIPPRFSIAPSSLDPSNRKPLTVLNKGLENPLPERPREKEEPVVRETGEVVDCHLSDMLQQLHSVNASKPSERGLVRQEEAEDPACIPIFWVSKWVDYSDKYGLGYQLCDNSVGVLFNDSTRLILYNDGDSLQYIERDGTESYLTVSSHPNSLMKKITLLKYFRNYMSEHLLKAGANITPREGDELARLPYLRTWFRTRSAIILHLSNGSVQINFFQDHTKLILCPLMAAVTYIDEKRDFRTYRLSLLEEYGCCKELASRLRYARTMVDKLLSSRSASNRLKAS
TDP1 inh – TDP1 (human) enzyme inhibition | Q9NUW8 | recombinant TDP1, AlphaScreen DNA substrate cleavage | Potency, µM (highest dose often 130 µM), without a hit: at the top dose activity change, negative = inhibition, hits mostly inhibitors | actives 0.28% (n = 350,000) | AID 485290; further: nearly all actives have a fitted effect of over 40% in size
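AlphaScreen read-out: signal falls as enzyme removes the 3' tyrosine-FITC from a 5'-biotinylated DNA oligo (15 nM, 5 min, RT). Enzyme was E. coli-made recombinant Tdp1 at 1 nM, exposed to compound for 15 min beforehand; beads 10 ug/ml, 10 min.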
VDR inhibitor – blocks the human vitamin D receptor; AID 504847; VDR-SRC2-3 peptide fluorescence polarization, 2 h; actives 0.93% (n = 400,000); Potency, µM, without a hit: max response, negative = inhibition, actives largely listed as inhibitors
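Compounds are added to VDR with labelled SRC2-3 coactivator peptide and held 2 h at room temperature. Inhibition of the VDR–peptide interaction is then read as a change in fluorescence polarization.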
Active calls of the source: *; u = inconclusive; x = no result shown; [ ] = another dose, or the depositor's remark. The call rests on the fitted dose curve; in most records, active means well fitted curve in the direction sought with a large enough effect; inconclusive means small, poorly fitted or top-dose-only effect, or another doubt; inactive means no such curve, though single readings can be large; an effect the other way counts as inactive or inconclusive. On the % scale 0 is the no-effect control and ±100 the full control effect; potency means the concentration at half of the fitted maximal effect.

SMILES | TDP1 cell CPT | TDP1 cell noCPT | GCN5L2 inh | PLK1 PBD block | TDP1 inh | VDR inhibitor
Cc1ccc(NC(=O)NCc2cccn2Cc2ccccc2)cc1F | -9.8% | -7.7% | 3.5% | x | 4.5% | 9.8%
COc1ccc(S(=O)(=O)N2CCOCC2)cc1NC(=O)[C@@H]1CCCN1C(=O)c1cccs1 | -1.6% | -13.5% | -2.7% | -9.2% | 2.7% | -0.4%
CC(C)CN(C(=O)COc1ccc(-c2nnco2)cc1)C1CCS(=O)(=O)C1 (configuration not stated) | u | 1.8% | -21.3% | 0.9% | 3.9%[56.1 µM] | -1.0%
CCOc1ccccc1C(=O)NC1CCN(Cc2ccccc2)CC1 | 0.9% | -4.7% | -16.5% | 0.6% | x | -14.0%
CCc1nc2ccccc2c(C(=O)OCC(=O)Nc2ccc(S(=O)(=O)N3CCOCC3)cc2)c1C | 14.1µM* | u | -9.6% | -5.8% | 1.0% | 13.2%
O=C(CC1SC(=O)N(c2ccccc2)C1=O)Nc1ccc(Cl)cc1 (configuration not stated) | 7.31µM* | 20.6µM* | -28.0% | 10.6µM* | 2.7% | 39.8µM*
COC(=O)c1sccc1S(=O)(=O)N(CC(=O)Nc1c(C)cccc1C)c1ccc(C)c(C)c1 | 16.4µM* | -74.0% | -4.3% | x | 9.7% | -1.6%
CCc1c(C#N)c(SCc2c(C)noc2C)nc2c1C(=O)CC(C)(C)C2 | 25.9µM* | u | -8.0% | -4.3% | 3.8% | 0.5%
O=S(=O)(c1ccc2c(c1)OCO2)N1CCN(c2nc(-c3cccs3)nc3ccccc23)CC1 | u | u | x | x | 0.4% | 0.4%
CC(=O)N1c2ccccc2C2CCCC[C@H]21 (some centres not stated) | u | u | -6.2% | -15.4% | 0.2% | -2.5%
O=C(CCN1CCCCC1)Nc1cccc(Cl)c1 | 0.2% | -0.9% | -1.4% | 26.7µM* | -1.1% | -12.0%
COc1cnc(-c2ccccn2)nc1N(C)C | u | 2.91µM* | 1.5% | 0.1% | 8.8% | -0.6%
CC1CCc2c(sc(NC(=S)NC(=O)c3ccccc3)c2C#N)C1 (configuration not stated) | u | u | 2.1% | 23.8µM* | x | -5.8%
C[C@@H]1CN([C@H](C)CO)C(=O)c2cccc(NS(=O)(=O)c3cccs3)c2O[C@H]1CN(C)Cc1ccccc1 | 11.6µM* | 11.6µM* | -5.0% | -14.4% | 3.7% | 9.2%
CCN(CC)S(=O)(=O)c1nnc(NC(=O)COc2ccc(Cl)cc2)s1 | u | -12.8% | -6.1% | x | 6.5% | -4.0%
C=CCOC(=O)c1[nH]c2c(c1C)C(=O)CC(c1ccco1)C2 (configuration not stated) | 0.0206µM* | 0.0065µM* | -7.7% | u | x | 79.4µM*
CCOc1ccc(C2C(C(=O)c3cccs3)=C(O)C(=O)N2CCCn2ccnc2)cc1 (configuration not stated) | -19.1% | 3.3% | -6.6% | -29.8% | 1.1% | 6.1%
CCNc1ncc2nc(-c3ccccc3)c(=O)n(CCC#N)c2n1 | -3.1% | 9.9% | u | x | x | -1.8%
Cc1ccc(S(=O)(=O)N2CCN(C(=O)COC(=O)CSc3ccccc3)CC2)c(C)c1 | 1.2% | -16.0% | -4.4% | -5.4% | 7.1% | -24.9%
COc1cccc2sc(=NC(=O)CS(=O)(=O)c3ccc(Cl)cc3)n(C)c12 | 7.31µM* | 2.31µM* | -10.3% | -1.8% | 0.4% | -5.5%
CCOC(=O)c1c(-c2ccc(C)o2)csc1NC(=S)NC(=O)c1ccccc1Br | 16.4µM* | u | -7.7% | -15.8% | 6.2% | -4.6%
Cc1ccc(NC(=O)CSC2=NN3CCCC(=O)N=C3S2)c(C)c1 | u | u | 1.4% | -7.6% | x | -6.3%
Cc1cc(C)c(S(=O)(=O)N2CCC3(CC2)OCCN3S(=O)(=O)c2cccs2)c(C)c1 | u | 23.1µM* | -3.9% | -4.8% | -2.4% | -4.1%
CC(=O)NCCn1c(SCc2cc(F)ccc2F)nc2ccccc2c1=O | u | u | -0.5% | 1.6% | -2.9% | -17.2%
CCN1CCN(c2ccc(S(=O)(=O)N3CCCCC3)cc2NC(=O)/C=C/c2ccc(F)cc2)CC1 | u | u | -11.7% | -1.4% | x | -6.8%
SMILES | TDP1 cell CPT | TDP1 cell noCPT | GCN5L2 inh | PLK1 PBD block | TDP1 inh | VDR inhibitor
CCCCNC(=O)CN1C(=O)c2c(c3ccccc3n2C)C1c1ccc(OC)cc1 (configuration not stated) | u | u | -9.3% | x | -2.8% | 12.6%
O=C(Nc1cccc(OC(F)(F)F)c1)C1Cc2c(-c3cccc(F)c3)ccnc2O1 (configuration not stated) | u | u | x | -9.1% | x | x
CCCNC(=O)c1ccc(N2CCC3(CC2)CC(c2ccccc2)=NO3)c(NC(=O)c2ccc(Br)cc2)c1 | u | -15.9% | -5.8% | -8.2% | x | 16.4%
O=C(CCCOc1ccccc1)Nc1cccc(S(=O)(=O)N2CCCCCC2)c1 | -25.9% | -21.9% | -5.7% | 1.6% | 0.1% | 9.2%
COc1cccc(NC(=O)N(C)C[C@H]2Oc3cc(Br)ccc3S(=O)(=O)N([C@H](C)CO)C[C@H]2C)c1 | u | u | x | 1.9% | x | x
CCOc1ccc(C(=O)NCC(c2cccs2)S(=O)(=O)c2ccccc2)cc1 (configuration not stated) | 29.1µM* | u | 4.3% | x | 5.2% | 0.0%
Fc1ccc(NC(=S)N/N=C/c2cccc(Br)c2)c(F)c1 | 6.51µM* | 4.11µM* | -5.6% | -0.4% | 1.1% | 1.7%
Cc1cc(C)n(-c2nc3ccccc3c(=O)n2OCC#N)n1 | 0.651µM* | 0.651µM* | -1.5% | -1.0% | x | -5.9%
CC1(c2ccc3ccccc3c2)CCC(=O)O1 (configuration not stated) | 7.6% | -0.2% | x | -1.6% | x | -14.2%
Cc1cc(-c2ccc(S(=O)(=O)Nc3cc(Cl)ccc3C)s2)on1 | 4.61µM* | 2.91µM* | -3.5% | x | 0.0% | 2.1%
O=C(CCl)N1CCN(C(=O)C2COc3ccccc3O2)CC1 (configuration not stated) | u | 3.66µM* | 0.2% | -12.6% | 0.1% | -21.3%
COc1cc2nc(N3CCCN(C)CC3)nc(NC3CCN(Cc4ccccc4)CC3)c2cc1OC | 2.51µM* | 3.98µM* | u | x | x | -8.1%
Cc1ccc(S(=O)(=O)N2CCN(C(=O)COC(=O)COc3ccc(Cl)cc3)CC2)c(C)c1 | -3.2% | 10.5% | x | -12.7% | x | -20.2%
Cc1nc2c(sc3nc4c(cc32)COC(C)(C)C4)c(=O)n1CC(=O)NCc1ccco1 | 3.26µM* | 4.11µM* | -5.7% | -18.9% | -1.0% | -6.8%
COC(=O)/C=C1\S/C(=N\N=C\CC(=O)OC)NC1=O | 3.66µM* | 5.17µM* | -12.7% | -12.2% | x | -13.5%
CCOC(=O)N1CCN(C(=O)CSc2nnc(C3COc4ccccc4O3)o2)CC1 (configuration not stated) | -5.7% | -19.4% | -2.5% | -29.2% | 2.9% | -14.4%
CC1(C)C=Cc2c(ccc3c2OC[C@H](c2ccc(O)cc2O)C3)O1 | 13µM* | u | -12.6% | -5.2% | 5.8% | 2.6%
COc1cccc(NC(=O)c2cc(-c3ccc(C)o3)nc3ccccc23)c1 | u | u | -14.9% | -18.9% | x | u
COc1cc([N+](=O)[O-])cc(/C=N/NC(=O)C(C)Nc2cccc(C)c2)c1O (configuration not stated) | 0.9% | u | 31.5% | -9.8% | 1.4% | -17.1%
COc1cc(-c2nnc(SCC3(c4ccc(Br)cc4)OCCO3)o2)cc(OC)c1OC | 16.4µM* | u | 22.2% | -12.7% | -1.5% | 6.1%
CC(C)(C)c1ccc(C(=O)NCC(c2ccco2)S(=O)(=O)c2ccccc2)cc1 (configuration not stated) | 18.4µM* | 23.1µM* | -13.6% | x | 2.7% | 16.0%
